Screening results from PubChem BioAssay.
PAFAH2 FP inh = PAFAH2 (human) inhibition | hit rate 0.99% among 340,000 | AID 492956 | Q99487 | recombinant PAFAH2, FP-rhodamine activity probe, fluorescence polarization | inhibition, % at 3.39 µM;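 active = inhibition above the mean over all tested compounds plus 3 SD, cut at about 30% in these data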;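 note: inhibitors block probe labeling of enzyme so polarization drops; 0% = enzyme with DMSO and 100% = wells lacking PAFAH2 protein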
PAFAH1B2 FP inh = inhibitors of human PAFAH1B2. recombinant PAFAH1B2, FP-rhodamine activity probe, fluorescence polarization. inhibition, % at 3.39 µM. hit rate 1.2% among 340,000;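 active = inhibition above the mean of all tested compounds plus 3 SD, cut at about 24% in these data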;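 note: 0% = enzyme with DMSO and 100% = wells lacking PAFAH1B2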
Fam108B counter = counter-screen for RBBP9 inhibitors: inhibitors of mouse Fam108B; hit rate 0.33% among 300,000; inhibition, % at 9.51 µM; recombinant Fam108B, FP-Rh probe fluorescence polarization;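 active = inhibition above the screen mean inhibition plus 3 SD, computed separately per campaign, cut at about 18% in these data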;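 note: inhibitors lower polarization as less probe binds the enzyme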
pPAFAH inh = inhibitors of human plasma PAF acetylhydrolase (pPAFAH); Q13093; recombinant pPAFAH, FP-rhodamine probe fluorescence polarization; inhibition, % at 3.39 µM; hit rate 1.5% among 330,000;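 active = inhibition above the mean inhibition across the screen plus 3 SD, cut at about 25% in these data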;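 note: inhibitors block binding of the rhodamine activity-based probe so polarization drops; 0% = enzyme with DMSO and 100% = wells lacking pPAFAH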
PME-1 primary = PME-1 (human) inhibition. Q9Y570. recombinant PME-1, FP-Rh probe fluorescence polarization. inhibition, % at 5.9 µM. hit rate 0.53% among 320,000;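 active = inhibition above the campaign mean of all compounds plus 3 SD, cut at about 26% in these data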;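 note: competitive labeling of PME-1 active site by serine hydrolase directed probe; 0% = PME-1 with DMSO and 100% = wells lacking PME-1 enzyme; inhibitors block probe labeling so polarization falls and inhibition rises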
Target sequence (Q9Y570 whole entry, looked up): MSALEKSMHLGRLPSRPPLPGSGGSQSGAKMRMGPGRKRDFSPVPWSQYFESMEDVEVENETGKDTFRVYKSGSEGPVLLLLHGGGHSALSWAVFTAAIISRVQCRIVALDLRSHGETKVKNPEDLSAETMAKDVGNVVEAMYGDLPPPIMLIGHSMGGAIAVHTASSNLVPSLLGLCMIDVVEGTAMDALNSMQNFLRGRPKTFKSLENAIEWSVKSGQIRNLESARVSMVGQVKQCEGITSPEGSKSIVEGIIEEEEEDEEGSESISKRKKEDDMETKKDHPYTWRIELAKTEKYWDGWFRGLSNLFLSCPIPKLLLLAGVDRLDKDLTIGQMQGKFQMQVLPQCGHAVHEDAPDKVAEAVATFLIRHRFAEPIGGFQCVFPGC
PAFAH1B3 FP inh = PAFAH1B3 (human) inhibition; Q15102; recombinant PAFAH1B3, FP-rhodamine probe, fluorescence polarization; inhibition, % at 3.39 µM; hit rate 0.28% among 340,000;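 active = inhibition above the screen-wide average of all tested compounds plus 3 SD, cut at about 25% in these data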;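 note: 0% = enzyme with DMSO only and 100% = wells lacking PAFAH1B3 protein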
Target sequence (Q15102 whole entry, looked up): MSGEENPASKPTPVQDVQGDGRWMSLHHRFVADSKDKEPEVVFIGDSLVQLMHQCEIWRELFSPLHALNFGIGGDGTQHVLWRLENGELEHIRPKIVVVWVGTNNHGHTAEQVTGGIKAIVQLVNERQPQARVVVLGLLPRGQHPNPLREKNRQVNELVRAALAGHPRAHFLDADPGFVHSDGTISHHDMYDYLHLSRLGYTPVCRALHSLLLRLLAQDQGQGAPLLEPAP
PAFAH2 confirm = PAFAH2 (human) inhibition, confirmed; recombinant PAFAH2, FP-rhodamine activity probe, fluorescence polarization; inhibition, % at 3.39 µM; shares compounds with PAFAH2 FP inh; hit rate 65% among 2,300;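 active = mean inhibition over three repeats above a set limit taken from the earlier primary screen, cut at about 30% in these data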;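 note: inhibitor blocks binding of rhodamine activity probe so polarization falls; 0% = enzyme with DMSO and 100% = wells lacking PAFAH2 protein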
An asterisk follows results filed as active; . = no result shown. The list is not random: actives were taken first. Their share in the collection is about 2.8%.

SMILES | PAFAH2 FP inh | PAFAH1B2 FP inh | Fam108B counter | pPAFAH inh | PME-1 primary | PAFAH1B3 FP inh | PAFAH2 confirm
O=C(COC(=O)c1ccc(O)cc1)Nc1ccc2c(c1)OCO2 | 89* | 2 | . | 11 | . | 4 | 81*
O=C(COC(=O)C1C2CC3OC(=O)C1C3C2)Nc1ccc(F)cc1 (centres undefined) | 78* | -6 | 0 | 3 | 0 | 12 | 69*
CCOc1ccccc1N1CC(C(=O)Nc2cc(Cl)ccc2C)CC1=O (centres undefined) | 10 | 6 | 0 | 3 | 1 | 13 | .
CC(C)c1cccc(C(C)C)c1NC(=O)COC(=O)C1=COCCO1 | 68* | 6 | 3 | -1 | -4 | 6 | 57*
COc1ccc(/C=C/C(=O)ONC2=NCCCCC2)cc1OC | 51* | 2 | -2 | 4 | -1 | -1 | 44*
Cc1cc(NC(=O)COC(=O)c2ccccc2S(=O)(=O)N(C)c2ccccc2)no1 | 46* | -1 | -1 | 2 | 10 | 2 | 1
O=C(COC(=O)c1ccc(F)c(S(=O)(=O)N2CCOCC2)c1)Nc1ccc2c(c1)OCO2 | 78* | 2 | . | . | . | 4 | 65*
CCc1cccc(CC)c1NC(=O)COC(=O)CC1c2ccccc2CCN1S(=O)(=O)c1ccccc1 (centres undefined) | 35* | 3 | -6 | 23 | 17 | 0 | 21
COC(=O)c1cc2c(-c3ccccc3)c(C)c3ccccn3c-2c1C(=O)OC | 11 | 1 | 6 | 12 | 5 | 5 | .
O=C(c1ccc2oc(Cc3ccc(Cl)cc3)nc2c1)N1CC[C@H](O)C1 | 71* | 7 | 5 | 6 | 2 | 4 | 63*
CC(CNC(=O)COC(=O)c1cccs1)c1ccccc1 (centres undefined) | 75* | 1 | . | 1 | 0 | 6 | 73*
Cc1ccc(S(=O)(=O)N2CCCCC2)cc1NC(=O)COC(=O)c1ccc(=O)[nH]c1 | 56* | -4 | . | 3 | 11 | 6 | 52*
COc1ccc(/C=C/C(=O)Nc2cc(F)ccc2C)cc1S(=O)(=O)N1CCOCC1 | -10 | 4 | 5 | 1 | -2 | 6 | .
O=C(CCCc1c[nH]c2ccccc12)NCCc1c[nH]c2ccccc12 | 11 | 1 | 0 | 7 | 0 | -1 | .
O=C(OCc1cccc(Cl)c1)c1cc([N+](=O)[O-])ccc1N1CCOCC1 | 3 | 6 | 1 | 6 | 5 | 2 | .
COc1ccc(C(=O)O/N=C(\N)Cc2ccc(Cl)c(Cl)c2)cc1OC | 90* | -6 | -6 | 9 | -7 | -3 | 82*
Cc1c(C(c2cccc(Br)c2)c2c(C)n(C)n(-c3ccccc3)c2=O)c(=O)n(-c2ccccc2)n1C | 39* | 2 | 4 | 1 | 2 | 4 | 20
COc1ccc(CNS(=O)(=O)c2csc(C(N)=O)c2)cc1OC | 6 | 0 | 1 | 0 | -3 | 8 | .
O=C(OCC(=O)N1CCc2ccccc21)c1ccccc1 | 47* | 1 | 1 | 1 | 2 | 0 | 38*
Cc1ccccc1NC(=O)COC(=O)c1ccc2c(c1)OCCO2 | 58* | 2 | . | . | . | 2 | 52*
Cc1sc2ncnc(SCC(=O)Nc3ncccc3O)c2c1C | 66* | -4 | . | 20 | -2 | 5 | 53*
Cn1nc(C(=O)OCC(=O)c2ccc(Cl)cc2)c2ccccc2c1=O | 4 | 9 | . | 1 | . | 9 | .
COC(=O)c1c(NC(=O)/C=C/C(=O)O)sc(C)c1-c1ccc(C)cc1 | 7 | 5 | -7 | 15 | -1 | 5 | .
Cc1ccc(N(C)C(=O)N2CCN(S(=O)(=O)c3ccc(C)cc3)CC2)cc1 | 0 | 1 | 4 | 4 | -6 | 1 | .
COc1ccccc1C(=O)OCC(=O)NC12CC3CC(CC(C3)C1)C2 | 74* | 2 | . | . | . | 9 | 82*
SMILES | PAFAH2 FP inh | PAFAH1B2 FP inh | Fam108B counter | pPAFAH inh | PME-1 primary | PAFAH1B3 FP inh | PAFAH2 confirm
Cc1ccc(C(=O)c2ccccc2C(=O)OCC(=O)NCCc2ccc(Cl)cc2Cl)cc1 | 46* | 5 | -9 | 2 | 3 | 3 | 49*
COc1ccc(/C=N/N2C(C)CCCC2C)cc1O (centres undefined) | -4 | 3 | -5 | -2 | 4 | 4 | .
Cc1ccc(NC2=C(NCCO)C(=O)c3ccccc3C2=O)cc1 | 9 | -3 | 1 | -4 | 9 | 22 | .
O=C(O)CCCC(=O)Nc1ccc(Cl)cc1 | 1 | 5 | 5 | 1 | 1 | 2 | .
COc1ccc(-n2c(NC(=O)c3ccco3)c(C#N)c3nc4ccccc4nc32)cc1 | 7 | 4 | 3 | 15 | 5 | 10 | .
CC(=O)c1cccc(NC(=O)COC(=O)c2n[nH]c3ccccc23)c1 | 47* | 4 | 1 | -8 | -17 | 0 | 39*
Cc1ccc(N2CCN(C(=O)c3ccccc3NC(=O)C3CC=CCC3C(=O)O)CC2)cc1 (centres undefined) | 66* | 2 | -7 | 0 | -1 | 7 | 57*
O=C1C=C(Nc2ccccc2)C(=O)c2ccccc21 | -1 | 3 | 3 | 3 | 7 | 4 | .
COc1cc(C(=O)O/N=C(\N)Cc2ccc([N+](=O)[O-])cc2)cc(OC)c1OC | . | . | 1 | 8 | 1 | . | .
Cc1nn(-c2ccccc2)c(C)c1NC(=O)COC(=O)/C=C/c1ccccc1 | 39* | 1 | 3 | 6 | -3 | 3 | 32*
COc1cccc(-c2nc(CS(=O)(=O)CC(=O)NCCCN3CCOCC3)c(C)o2)c1 | -1 | -3 | 2 | 3 | -5 | 7 | .
O=C(OCC(=O)c1ccc[nH]1)c1ccccc1 | 14 | 3 | 1 | 2 | 10 | -1 | .
CCc1ccc(NC(=O)CSc2nc(=O)n3cc(C)ccc3n2)cc1 | 4 | 4 | 3 | -1 | 3 | 6 | .
Cc1cc(C)nc(SCc2ccc(C(=O)N/N=C/c3ccc(C(=O)O)cc3)cc2)n1 | -4 | -3 | -4 | 3 | -14 | 10 | .
Cn1c(=O)c2c(SCC(=O)N3CCOCC3)nc(-c3ccccc3Cl)nc2n(C)c1=O | -3 | -1 | 4 | 1 | 2 | -2 | .
CCC1(C)CC(c2csc(N)n2)CCO1 (centres undefined) | -7 | 1 | -4 | 1 | -9 | 2 | .
Cn1nc(C(=O)NC2CCCCC2)c2c1-c1ccccc1S(=O)(=O)C2 | -2 | 4 | -1 | 1 | 5 | 7 | .
Cc1cccc(NC(=S)NCC(C)CSc2ccc(Cl)cc2)c1 (centres undefined) | -8 | 10 | -39 | -10 | -34 | 2 | .
CC(=O)OCC1=C(C(=O)O)N2C(=O)[C@@H](NC(=O)Cc3cccs3)[C@H]2SC1 | 39* | 5 | -3 | 16 | 0 | 5 | 24
